# High-throughput results: PubChem BioAssay, several laboratories
# ADAM17 inh – ADAM17 inhibitors, primary screen, biochemical, QFRET. Disintegrin and metalloproteinase domain-containing protein 17 (Homo sapiens), P78536. recombinant ADAM17, EDANS/DABCYL FRET peptide cleavage. inhibition, % at 6.95 µM. hit rate 0.83% among 370,000. AID 720648, 2013;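 active means inhibition above the mean of compounds lying between control limits plus 3 SD, set per campaign, cut at about 8.5% in these data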;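 further: 0% = DMSO-only wells as the low control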
# Target sequence (P78536 215-824 limits assumed): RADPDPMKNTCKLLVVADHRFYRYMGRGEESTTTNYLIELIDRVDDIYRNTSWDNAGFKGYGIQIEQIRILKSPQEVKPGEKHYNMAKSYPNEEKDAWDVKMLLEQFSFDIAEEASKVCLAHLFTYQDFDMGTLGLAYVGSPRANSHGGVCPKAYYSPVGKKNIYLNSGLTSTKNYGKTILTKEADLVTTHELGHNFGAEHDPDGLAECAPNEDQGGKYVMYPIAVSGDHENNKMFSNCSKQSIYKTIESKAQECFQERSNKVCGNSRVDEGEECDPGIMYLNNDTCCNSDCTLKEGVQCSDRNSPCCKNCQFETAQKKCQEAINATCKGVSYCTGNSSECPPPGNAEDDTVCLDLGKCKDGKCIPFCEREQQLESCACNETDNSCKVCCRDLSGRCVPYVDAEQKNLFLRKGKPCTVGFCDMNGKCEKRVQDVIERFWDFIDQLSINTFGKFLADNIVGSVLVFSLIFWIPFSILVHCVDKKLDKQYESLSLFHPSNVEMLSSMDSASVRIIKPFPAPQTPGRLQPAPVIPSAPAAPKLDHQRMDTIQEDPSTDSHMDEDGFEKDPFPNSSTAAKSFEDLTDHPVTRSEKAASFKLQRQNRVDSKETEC
# GRIN3A LBD mod – binders of NR3A ligand-binding domain, primary screen, biophysical, differential scanning fluorimetry, uHTS. Glutamate receptor ionotropic, NMDA 3A (GRIN3A) ligand-binding domain. NR3A LBD differential scanning fluorimetry, Tm shift; 0% = protein alone, 100% = glycine-bound protein. Tm shift relative to glycine control, % at 25 µM. hit rate 2.5% among 340,000;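 active means melting temperature shift of at least 10% of the positive control shift, at one fixed dose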
# FAS TE block – FAS thioesterase domain inhibitors, primary screen, biochemical, fluorescence intensity, uHTS; recombinant FAS-TE, OMFH fluorogenic substrate, fluorescence endpoint; inhibition, % at 15 µM; hit rate 0.67% among 360,000;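 active means compounds whose normalised, plate-corrected inhibition of enzyme fluorescence in the single-dose primary screen is 50% or more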;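 further: 0% = DMSO with enzyme and 100% = substrate without enzyme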
# aDG glyco act – activators of alpha-DG glycosylation, primary screen, uHTS, Pro5-aDG cells, AlphaScreen. activation, % at 10 µM. hit rate 0.22% among 360,000. alpha-DG glycosylation AlphaScreen (IIH6); 0% Pro5, 100% B10-LARGE cell signal;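 active means activation of at least 8% versus controls, or a plate z-score of at least 8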;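 further: Pro5 are CHO cells carrying HIG-tagged alpha-DG that lacks glycosylation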
# ADAM10 inh – human ADAM10 inhibitors, primary screen, biochemical, QFRET, HTS | recombinant ADAM10, EDANS/DABCYL FRET peptide cleavage, 3 h | inhibition, % at 7 µM | hit rate 0.62% among 370,000 | AID 720582, 2013;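 active means inhibition above a per-campaign cutoff equal to the mean of compounds falling between control-based bounds plus 3 SD, cut at about 20% in these data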;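 further: 0% = DMSO wells while the 100% control is not disclosed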
# ADAM10 confirm – human ADAM10 inhibitors, confirmation, biochemical, QFRET, triplicate; shares compounds with ADAM10 inh; ADAM10 QFRET peptide cleavage, EDANS fluorescence; hit rate 1% among 2,100; inhibition, % at 6.95 µM; AID 743208, 2013;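 active means inhibition above about 20% chosen separately for each screening run, limit read from the data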;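 further: 0% = DMSO wells and 100% = marimastat wells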
# ADAM17 counter – ADAM17 inhibitors, counter-screen for ADAM10 exosite inhibitor project, biochemical, QFRET, high throughput. shares compounds with ADAM10 inh. ADAM17 QFRET peptide cleavage, EDANS fluorescence. inhibition, % at 6.95 µM. hit rate 0.5% among 2,100;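 active means mean triplicate inhibition above the solvent-only control wells' mean plus 3 SD, cut at about 12% in these data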;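 further: 0% = DMSO wells and 100% = marimastat wells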
# * hit, by the source's call; i = inactive; x = no result given. The list is not random: actives were taken first. Their share in the collection is about 4%.
SMILES,ADAM17 inh,GRIN3A LBD mod,FAS TE block,aDG glyco act,ADAM10 inh,ADAM10 confirm,ADAM17 counter
CCC(=O)Nc1ccc(C(=O)NNC(=O)c2ccc([N+](=O)[O-])cc2)cc1,-4,0,7,0,6,x,x
CCOC(=O)CNC(=O)CN1C(=O)CC(c2ccco2)Sc2ccccc21 (stereo not given),-1,-7,-1,0,-7,x,x
Cc1ccc2nc(-c3cccc(N)c3)[nH]c2c1,-158,-5,-11,0,i,x,x
CNC(=O)c1[nH]cnc1C(=O)N[C@@H](CCCCNC(=O)OC(C)(C)C)C(=O)OC(C)(C)C,-3,-2,7,0,0,x,x
O=C(Nc1ccc(N2CCCC2)cc1)c1ccc(Cl)cc1Cl,5,3,-3,0,20*,9,5
CCC(CC)C(=O)Nc1cc([N+](=O)[O-])ccc1Cl,2,-5,17,0,-3,x,x
C=C(NC(C)=O)c1c(F)cccc1F,-3,1,-7,0,2,x,x
C[C@@H](O)C(C(=O)N1CCNCC1)n1cc([C@@H](N)CCCCN)nn1 (stereo not given in full),3,0,-14,0,22*,3,0
O=C(Cc1ccc(Cl)cc1)Nc1cccc(S(=O)(=O)N2CCCCC2)c1,2,0,25,0,-4,x,x
COn1c(=O)c(-c2ccccc2)[n+]([O-])c2ccccc21,-9,-1,-2,0,-12,x,x
O=C(COC(=O)CC(c1ccccc1)c1ccccc1)NCc1ccc(Cl)cc1,5,-17,28,0,14,x,x
CN(C)Cc1csc(NC(=O)Nc2ccccc2-c2ccccc2)n1,-6,x,-12,0,-9,x,x
COc1ccc(CN2C[C@]3(C=C4CCCCC4n4c(=O)n(-c5ccccc5)c(=O)n43)N=C2NC(=O)c2ccccc2)c(OC)c1 (stereo not given in full),8,x,x,x,32*,4,2
ON=C1c2ccccc2-c2ccc(Br)cc21,8,-14,-90,0,26*,2,1
N#Cc1cc([N+](=O)[O-])cnc1Nc1ccccc1,6,-3,2,0,9,x,x
O=C(Nc1ccc(N2CCCC2)cc1)c1ccc(Br)cc1,-7,-3,-10,0,25*,1,1
NS(=O)(=O)c1ccc(S(=O)(=O)N2CCCC2)cc1,-4,-3,-6,0,-5,x,x
CCOc1ccccc1NCc1cc(=O)oc2cc(C)c(O)cc12,-6,0,-2,1,-5,x,x
O=C1C(=Cc2cn(-c3ccccc3)nc2-c2ccc(OCc3ccccc3F)cc2)SC(=S)N1CCS(=O)(=O)O,3,x,42,0,26*,7,0
O=C(CSc1nc(-c2ccco2)cc(C(F)(F)F)n1)Nc1ccc(C(=O)N2CCOCC2)cc1,-4,0,-3,0,-10,x,x
CCOc1ccc(N2CC(C(=O)Nc3cccc(S(=O)(=O)N4CCCCC4)c3)CC2=O)cc1 (stereo not given),5,-17,6,1,22*,1,0
COc1cc(NC(=O)COC(=O)CNC(=O)C2CCCCC2)cc(OC)c1,3,2,-7,0,-5,x,x
COc1ccc(-c2nc(-c3ccccc3)c(-c3cc([N+](=O)[O-])ccc3C)[nH]2)cc1O,8,5,35,2,31*,8,2
O/N=C(/c1ccc(F)cc1)C1CC1c1c(F)cccc1Cl (stereo not given),4,1,-1,0,26*,3,1
CCOC(=O)NCc1cc(-c2nn(C)c(=O)c3ccccc23)ccc1C,-4,1,-3,1,3,x,x
SMILES,ADAM17 inh,GRIN3A LBD mod,FAS TE block,aDG glyco act,ADAM10 inh,ADAM10 confirm,ADAM17 counter
O=C(Nc1ccc(S(=O)(=O)Nc2nccs2)cc1)c1cc(-c2ccccc2)nc2ccccc12,8,11*,9,0,27*,9,2
Cc1cccc(NC(=O)c2cc3n(n2)C(C(F)(F)F)CC(c2ccc4c(c2)OCO4)N3)c1 (stereo not given),5,8,36,0,22*,2,-1
CN1CCN(C(=O)/C(C#N)=C/c2ccc(OC(F)F)cc2)CC1,-3,-2,2,0,7,x,x
C[C@H]1CCC[C@@]2(O[C@@H](CCO)C[C@H](O)[C@H]2O)O1,-8,0,-13,0,83*,1,0
COc1ccc2ccccc2c1/C=N/NC(=O)c1cccc(Br)c1,1,4,11,0,-5,x,x
Cc1noc(NS(=O)(=O)c2ccc(NC(=O)/C=C/c3ccc(Br)cc3)cc2)c1C,-2,7,-1,0,22*,0,0
C#CCN(C[C@H]1[C@H](OC(=O)NCc2ccco2)[C@H](OC(=O)NCc2ccco2)C[C@H]2C(=O)N(c3ccccc3)C(=O)[C@@H]12)S(=O)(=O)c1ccc(C)cc1,8,x,29,0,21*,8,2
O=C(O)c1cccc(NS(=O)(=O)c2ccc(C3CCCCC3)cc2)c1,x,-26,4,0,x,x,x
COc1cc(OC)c(N(C)S(=O)(=O)c2cccc(C(=O)OCC(=O)c3c[nH]c4ccccc34)c2)cc1Cl,-1,26*,36,2,32*,14,5
CCC/C=C/c1ccc(CN2C(CC(C)C)C(=O)N(Cc3cn(CCC4OCCO4)nn3)CCS2(=O)=O)cc1 (stereo not given),7,x,17,0,15,x,x
OCCCn1c(CCNc2nc(-c3ccc(F)cc3)cs2)nc2cc(C(F)(F)F)ccc21,7,1,22,0,21*,5,1
CC(OC(=O)c1ccc2ccccc2c1)C(=O)N(C)Cc1ccccc1 (stereo not given),-6,-1,21,0,-18,x,x
O=C(Nc1ccc(S(=O)(=O)Nc2nccs2)cc1)/C(=C/c1ccccc1Cl)NC(=O)c1ccccc1,8,0,-4,0,32*,1,0
CCN1C(=O)[C@H]2[C@@H](c3ccc(-c4cccc(Cl)c4)cc3)N[C@@](C)(C(=O)OC)[C@H]2C1=O,5,-7,14,0,24*,-1,0
Cc1cc([N+](=O)[O-])nn1CC(=O)N1N=C(C(F)F)CC1(O)C(F)F (stereo not given),-1,-2,-4,0,9,x,x
